# In PubChem BioAssay (NCATS):
# Results filed as inconclusive are left out. Where a call stands in place of a potency, no number is given. Calls of active or inactive are those of the source. The call rests on the fitted dose curve; in most records, active means well fitted inhibition curve with a large enough effect; inconclusive means small, poorly fitted or top-dose-only effect; inactive means flat fitted curve, though single readings scatter.
# System: MCC-13
# Experiment: qHTS assay to identify novel small-molecules to repurpose for Merkel cell carcinoma treatment (AID 1296009); further: nearly all actives have a fitted effect of over 60% in size
# Details: MCC and control cell lines, CellTiter-Glo viability, 72 h; series mostly up to 46 µM
# Outline: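 qHTS format: cells treated with library compounds in DMSO across 8 (NPC) or 11 (MIPE) concentrations. Readout after 72 hr at 37 degree celsius was CellTiter-Glo luminescence.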
# Potency means the concentration at half of the fitted maximal effect.
row,Structure (SMILES),Potency
1,O=C(c1cc(O)c(O)c(O)c1)c1ccc(O)c(O)c1O,inactive
2,OC1(c2ccc(Cl)c(C(F)(F)F)c2)CCN(CCCC(c2ccc(F)cc2)c2ccc(F)cc2)CC1,18.8 µM (active)
3,CC[C@@H]([C@H](C)O)n1ncn(-c2ccc(N3CCN(c4ccc(OC[C@@H]5CO[C@@](Cn6cncn6)(c6ccc(F)cc6F)C5)cc4)CC3)cc2)c1=O,inactive
4,CCOC(=O)N1CCC(Nc2ccc(Cl)cc2N)CC1,inactive
5,O=C(CCC1CCN(Cc2ccccc2)CC1)c1ccc2c(c1)NCCCC2,inactive
6,CC(=O)O[C@@H]1C(=O)O[C@@H]2[C@H]1OC(=O)[C@@H]2OC(C)=O,inactive
7,CC(C)(c1ccc(O)cc1)c1ccc(O)cc1,inactive
8,CN(CC1(C)CCCO1)S(=O)(=O)c1ccc(Cl)c(S(N)(=O)=O)c1 (stereo unspecified),inactive
9,OCc1c[nH]c2ccccc12,inactive
10,Nc1ccc2cc3ccc(N)cc3nc2c1,13.3 µM (active)
11,CC(C)=CCC/C(C)=C/CC/C(C)=C/C(=O)OCC(=O)[C@@]1(O)CC[C@H]2[C@@H]3CCC4=CC(=O)C=C[C@]4(C)[C@H]3[C@@H](O)C[C@@]21C,inactive
12,COc1c(C)c2c(c(O)c1C/C=C(\C)CCC(=O)OCCN1CCOCC1)C(=O)OC2,0.944 µM (active)
13,CCOC(=O)[C@H](CCc1ccccc1)N[C@@H](C)C(=O)N(CC(=O)O)C1Cc2ccccc2C1,inactive
14,CC(=O)Nc1ccn(C2COC(COC(=O)c3ccccc3)O2)c(=O)n1 (stereo unspecified),inactive
15,CCCCNc1ccc(C(=O)OCCN(CC)CC)cc1,inactive
16,Cc1cc(C(C)(C)C)c(O)c(C(C)(C)C)c1,inactive
